# The supplement of paper PMC10849652
# The full data set covers some 8,800 targets. This sample favours those with a hit. About 0.5% of all pairs of compound and target were hits. A number with no mark means an inactive call.
# Columns and labels:
# Test in all cases: log2 fold change, soluble protein after heating vs DMSO (PISA); higher = thermal stabilisation; K562 lysate, 10 uM; active = over 0.2 and 3.5 SD of the protein, either way, in both replicates (recomputed)
# erlotinib = compound: C#Cc1cccc(Nc2ncnc3cc(OCCOC)c(OCCOC)cc23)c1 [erlotinib]
# Outline: (§1)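 Values give the log-two fold change in thermal stability against solvent controls, from duplicates. Crude K562 extract at 1 mg/mL protein, made by dounce homogenisation in PBS pH 7.4 with 1 mM MgCl2, was treated with 10 μM compound for 30 min. After 3 min heating across 48°C-58°C, aliquots were pooled, adjusted to 0.5% NP-40 at 4°C and centrifuged at 21,000xg for 90 min. The supernatant was measured by TMTpro 16plex LC-MS/MS with channel sums equalised.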
# [1] = compound: C/C(=N\NC(=O)C1=CC(=CC=C1)S(=O)(=O)N2CCOCC2)/C3=C(C=CC(=C3)Cl)O
# Outline: as §1
# [2] = compound: C1=CC(=CC=C1C2=NC3=C(N2)C=C(C=C3)C(=O)N)OC4=CC=C(C=C4)Cl
# Outline: as §1
# [3] = compound: C1=CC2=C(C=CC(=C2)/C=C\3/C(=O)NC(=NCC4=CC=CS4)S3)N=C1
# Outline: as §1
# [4] = compound: C1=CC2=NC=CN=C2C=C1/C=C/3\C(=O)NC(=O)S3
# Outline: as §1
# [5] = compound: C1=CC=C(C=C1)C2=NC(=C(N2)C3=CC=NC=C3)C4=CC(=C(C=C4)Cl)O
# Outline: as §1
# [6] = compound: C1=CC=C2C(=C1)C3=NNC4=CC=CC(=C43)C2=O
# Outline: as §1
# [7] = compound: C1CCN(C1)C(=O)NC2=CC=CC(=C2)NC3=NC=C(C(=N3)NCCC4=CN=CN4)Br
# Outline: as §1
# [8] = compound: C1CN(CCC1(CC2=CC=C(C=C2)Cl)N)C3=NC=NC4=C3C=CN4
# Outline: as §1
# IRAK-1-4 Inhibitor I = compound: C1COCCN1CCN2C3=CC=CC=C3N=C2NC(=O)C4=CC(=CC=C4)[N+](=O)[O-] [IRAK-1-4 Inhibitor I]
# Outline: as §1
# ibrutinib = compound: C=CC(=O)N1CCC[C@@H](n2nc(-c3ccc(Oc4ccccc4)cc3)c3c(N)ncnc32)C1 [ibrutinib]
# Outline: as §1
# [9] = compound: CC(=O)c1cnc2ccc(-c3cc(Cl)c(O)c(Cl)c3)nc2c1N[C@H]1CC[C@H](CN(C)C)CC1
# Outline: as §1
# ralimetinib = compound: CC(C)(C)Cn1c(N)nc2ccc(-c3[nH]c(C(C)(C)C)nc3-c3ccc(F)cc3)nc21 [ralimetinib]
# Outline: as §1
# [10] = compound: CC(C)(O)CC(=O)NCCn1ccc2ncnc(Nc3ccc(Oc4cccc(C(F)(F)F)c4)c(Cl)c3)c21
# Outline: as §1
# [11] = compound: CC(C)C1=C2N=C(C=C(N2N=C1)NCC3=CC=CC=C3)NCCCCCCN
# Outline: as §1
# [12] = compound: CC1=C(C(CC(=O)N1)C2=CC=C(C=C2)C(F)(F)F)C(=O)NC3=C(C=C4C(=C3)C=NN4)F
# Outline: as §1
# [13] = compound: CC1=C(C2=C(C=C1)C(=O)C3=CC=CC=C3N2CCCN)C
# Outline: as §1
# [14] = compound: CC1=C(C=C(C=C1)NC(=O)C2=CC(=CC=C2)C(C)(C)C#N)NC3=CC4=C(C=C3)N=CN(C4=O)C
# Outline: as §1
# [15] = compound: CC1=C(C=C(C=C1)NC(=O)C2=CC(=CC=C2)N(C)C)NC(=O)C3=CC=C(C=C3)O
# Outline: as §1
# [16] = compound: CC1=CC=C(C=C1)SC2=C3C=C(SC3=CN=C2)C(=O)N
# Outline: as §1
# Chain of UniProt Q9UFC0 (Q9UFC0 whole entry, looked up): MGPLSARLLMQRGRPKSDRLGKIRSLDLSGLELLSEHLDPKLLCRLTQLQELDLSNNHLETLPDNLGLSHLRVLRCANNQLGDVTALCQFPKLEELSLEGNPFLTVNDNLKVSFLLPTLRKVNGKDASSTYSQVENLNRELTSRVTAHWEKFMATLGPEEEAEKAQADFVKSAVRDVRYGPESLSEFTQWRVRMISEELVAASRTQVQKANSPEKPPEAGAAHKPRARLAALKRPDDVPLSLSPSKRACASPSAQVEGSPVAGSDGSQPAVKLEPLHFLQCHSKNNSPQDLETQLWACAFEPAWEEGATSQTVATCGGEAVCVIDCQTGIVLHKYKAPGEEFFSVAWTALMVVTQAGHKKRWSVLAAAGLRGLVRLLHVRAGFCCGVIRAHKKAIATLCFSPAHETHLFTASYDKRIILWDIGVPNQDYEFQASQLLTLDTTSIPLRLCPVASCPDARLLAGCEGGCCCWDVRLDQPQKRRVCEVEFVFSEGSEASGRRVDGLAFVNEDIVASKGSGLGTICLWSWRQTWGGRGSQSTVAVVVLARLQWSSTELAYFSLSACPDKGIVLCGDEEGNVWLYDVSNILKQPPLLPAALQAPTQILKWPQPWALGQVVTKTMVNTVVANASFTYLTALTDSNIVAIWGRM
# Chain of UniProt Q9BV79 (Q9BV79 whole entry, looked up): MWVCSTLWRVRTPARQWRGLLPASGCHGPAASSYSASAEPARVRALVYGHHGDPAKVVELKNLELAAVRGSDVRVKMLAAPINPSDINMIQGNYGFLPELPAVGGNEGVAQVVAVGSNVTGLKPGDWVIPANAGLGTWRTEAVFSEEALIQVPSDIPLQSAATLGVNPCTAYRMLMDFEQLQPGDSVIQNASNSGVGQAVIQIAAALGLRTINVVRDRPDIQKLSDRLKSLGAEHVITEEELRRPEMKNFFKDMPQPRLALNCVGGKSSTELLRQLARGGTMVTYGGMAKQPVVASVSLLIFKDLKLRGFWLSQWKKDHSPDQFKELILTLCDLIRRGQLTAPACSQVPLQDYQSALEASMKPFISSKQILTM
# Chain of UniProt Q99661 (Q99661 whole entry, looked up): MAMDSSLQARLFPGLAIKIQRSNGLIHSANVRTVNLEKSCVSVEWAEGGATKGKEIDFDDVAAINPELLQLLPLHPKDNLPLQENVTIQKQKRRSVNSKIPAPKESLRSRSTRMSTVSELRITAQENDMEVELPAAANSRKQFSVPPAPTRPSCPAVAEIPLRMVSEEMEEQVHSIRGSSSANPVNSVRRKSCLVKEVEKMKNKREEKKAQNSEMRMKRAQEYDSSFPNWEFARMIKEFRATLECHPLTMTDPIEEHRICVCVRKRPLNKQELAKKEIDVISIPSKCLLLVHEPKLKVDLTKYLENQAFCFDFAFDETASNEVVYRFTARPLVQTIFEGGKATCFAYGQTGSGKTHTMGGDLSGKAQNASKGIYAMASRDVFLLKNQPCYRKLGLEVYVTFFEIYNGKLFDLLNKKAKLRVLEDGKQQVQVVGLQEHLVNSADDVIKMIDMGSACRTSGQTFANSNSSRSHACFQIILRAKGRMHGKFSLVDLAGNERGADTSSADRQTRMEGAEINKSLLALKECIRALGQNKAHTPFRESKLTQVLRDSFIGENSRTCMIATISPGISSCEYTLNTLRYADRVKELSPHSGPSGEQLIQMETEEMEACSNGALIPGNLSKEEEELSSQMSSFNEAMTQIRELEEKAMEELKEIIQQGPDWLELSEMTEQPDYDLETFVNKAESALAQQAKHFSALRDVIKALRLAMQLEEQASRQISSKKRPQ
# Chain of UniProt Q86V48 (Q86V48 whole entry, looked up): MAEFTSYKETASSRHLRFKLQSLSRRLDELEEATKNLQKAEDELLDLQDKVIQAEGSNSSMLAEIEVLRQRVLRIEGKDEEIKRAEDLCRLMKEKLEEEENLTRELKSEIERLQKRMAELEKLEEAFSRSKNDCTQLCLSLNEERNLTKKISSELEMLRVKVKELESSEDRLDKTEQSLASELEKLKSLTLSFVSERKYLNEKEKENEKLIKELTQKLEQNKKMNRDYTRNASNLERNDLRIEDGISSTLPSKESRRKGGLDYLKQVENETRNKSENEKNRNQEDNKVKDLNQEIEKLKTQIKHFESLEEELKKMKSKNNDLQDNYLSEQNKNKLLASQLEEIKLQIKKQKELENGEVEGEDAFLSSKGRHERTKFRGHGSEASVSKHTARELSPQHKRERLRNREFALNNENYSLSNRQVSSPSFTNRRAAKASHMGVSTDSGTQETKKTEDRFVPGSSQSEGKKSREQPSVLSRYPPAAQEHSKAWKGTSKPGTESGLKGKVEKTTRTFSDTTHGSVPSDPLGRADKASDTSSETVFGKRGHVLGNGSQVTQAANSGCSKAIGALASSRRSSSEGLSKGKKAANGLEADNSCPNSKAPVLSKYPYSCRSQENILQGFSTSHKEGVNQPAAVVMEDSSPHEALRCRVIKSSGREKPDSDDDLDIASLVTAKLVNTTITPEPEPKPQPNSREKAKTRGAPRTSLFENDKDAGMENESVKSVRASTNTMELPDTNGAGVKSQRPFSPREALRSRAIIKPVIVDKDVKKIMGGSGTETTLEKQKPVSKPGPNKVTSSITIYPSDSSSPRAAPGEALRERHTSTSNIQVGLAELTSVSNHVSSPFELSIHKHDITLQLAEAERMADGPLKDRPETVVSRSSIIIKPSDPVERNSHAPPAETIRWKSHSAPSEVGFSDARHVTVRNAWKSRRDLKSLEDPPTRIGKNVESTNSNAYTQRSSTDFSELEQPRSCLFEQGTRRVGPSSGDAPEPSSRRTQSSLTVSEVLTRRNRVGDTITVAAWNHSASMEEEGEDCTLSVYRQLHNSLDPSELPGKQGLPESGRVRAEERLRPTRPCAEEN
# Chain of UniProt O95297 (O95297 whole entry, looked up): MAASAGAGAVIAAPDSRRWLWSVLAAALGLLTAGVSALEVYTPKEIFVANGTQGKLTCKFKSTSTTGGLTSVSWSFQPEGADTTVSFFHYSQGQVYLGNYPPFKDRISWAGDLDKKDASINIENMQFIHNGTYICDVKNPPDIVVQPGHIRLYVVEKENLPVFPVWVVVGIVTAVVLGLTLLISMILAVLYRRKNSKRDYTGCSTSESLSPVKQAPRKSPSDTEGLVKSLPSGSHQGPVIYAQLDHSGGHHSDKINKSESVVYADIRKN
# Chain of UniProt Q16539 (Q16539 whole entry, looked up): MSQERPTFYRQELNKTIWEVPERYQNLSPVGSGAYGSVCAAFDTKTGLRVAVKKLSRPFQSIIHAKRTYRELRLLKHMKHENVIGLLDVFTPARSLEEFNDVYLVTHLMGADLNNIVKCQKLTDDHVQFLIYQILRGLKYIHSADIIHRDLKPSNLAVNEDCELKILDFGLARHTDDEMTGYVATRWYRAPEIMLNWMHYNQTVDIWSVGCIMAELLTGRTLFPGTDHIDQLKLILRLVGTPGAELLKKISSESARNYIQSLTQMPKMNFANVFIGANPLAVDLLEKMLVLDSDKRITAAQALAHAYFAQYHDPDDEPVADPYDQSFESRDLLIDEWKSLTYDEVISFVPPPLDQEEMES
# Chain of UniProt P46734 (P46734 whole entry, looked up): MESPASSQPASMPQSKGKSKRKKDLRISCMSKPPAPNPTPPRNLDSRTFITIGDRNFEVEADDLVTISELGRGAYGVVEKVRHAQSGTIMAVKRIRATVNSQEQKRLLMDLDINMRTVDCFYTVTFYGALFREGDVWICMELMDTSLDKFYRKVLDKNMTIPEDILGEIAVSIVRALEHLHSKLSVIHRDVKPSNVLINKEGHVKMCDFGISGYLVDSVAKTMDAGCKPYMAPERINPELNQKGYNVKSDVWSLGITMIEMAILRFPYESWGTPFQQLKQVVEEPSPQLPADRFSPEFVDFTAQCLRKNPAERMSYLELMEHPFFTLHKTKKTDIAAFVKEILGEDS
# Chain of UniProt P49137 (P49137 whole entry, looked up): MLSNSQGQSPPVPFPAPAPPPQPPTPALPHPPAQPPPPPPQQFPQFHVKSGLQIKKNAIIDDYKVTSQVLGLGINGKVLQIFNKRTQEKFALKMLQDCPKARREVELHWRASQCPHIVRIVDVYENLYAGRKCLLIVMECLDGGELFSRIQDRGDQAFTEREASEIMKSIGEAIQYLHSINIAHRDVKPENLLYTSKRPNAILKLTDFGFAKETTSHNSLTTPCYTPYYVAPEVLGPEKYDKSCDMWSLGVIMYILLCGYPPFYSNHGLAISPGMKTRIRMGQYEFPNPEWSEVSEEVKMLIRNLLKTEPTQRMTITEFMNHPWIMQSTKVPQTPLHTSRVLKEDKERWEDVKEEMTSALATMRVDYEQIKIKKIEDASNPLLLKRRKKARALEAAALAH
# Chain of UniProt O00629 (O00629 whole entry, looked up): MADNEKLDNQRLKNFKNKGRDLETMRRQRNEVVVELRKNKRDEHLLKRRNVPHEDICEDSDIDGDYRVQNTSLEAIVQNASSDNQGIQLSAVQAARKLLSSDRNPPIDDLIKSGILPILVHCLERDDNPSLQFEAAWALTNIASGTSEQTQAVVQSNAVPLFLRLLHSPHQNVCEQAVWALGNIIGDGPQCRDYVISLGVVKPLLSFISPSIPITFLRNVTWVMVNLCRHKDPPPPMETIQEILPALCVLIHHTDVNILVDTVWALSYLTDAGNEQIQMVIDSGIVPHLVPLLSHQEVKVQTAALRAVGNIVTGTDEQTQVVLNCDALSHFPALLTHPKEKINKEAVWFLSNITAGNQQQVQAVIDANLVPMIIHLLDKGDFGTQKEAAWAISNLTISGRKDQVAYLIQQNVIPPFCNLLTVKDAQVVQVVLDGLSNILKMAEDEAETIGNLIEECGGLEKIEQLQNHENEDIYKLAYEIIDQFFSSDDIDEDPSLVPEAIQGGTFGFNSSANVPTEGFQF
Target,log2 fold change (erlotinib),log2 fold change [1],log2 fold change [2],log2 fold change [3],log2 fold change [4],log2 fold change [5],log2 fold change [6],log2 fold change [7],log2 fold change [8],log2 fold change (IRAK-1-4 Inhibitor I),log2 fold change (ibrutinib),log2 fold change [9],log2 fold change (ralimetinib),log2 fold change [10],log2 fold change [11],log2 fold change [12],log2 fold change [13],log2 fold change [14],log2 fold change [15],log2 fold change [16]
MRPL28 (UniProt Q13084),-0.112,-0.085,0.027,0.011,-0.074,0.017,0.024,0.042,-0.031,-0.03,0.151,0.04,0.027,-0.005,0.012,-0.112,-0.017,0.057,-0.012,0.023
LYSMD3 (UniProt Q7Z3D4),-0.067,-0.051,0.044,0.069,0.05,0.007,-0.11,0.037,0,-0.01,0.098,-0.072,0.003,-0.046,-0.045,-0.099,-0.003,0.034,0.005,-0.01
MPZL1 (UniProt O95297),-0.057,0.068,-0.036,0.003,-0.042,0.017,-0.005,0.015,-0.04,0.015,0.01,-0.008,-0.01,0.022,-0.035,-0.006,0.003,0.02,-0.035,-0.036
KLC2 (UniProt Q9H0B6),-0.008,0.065,0.07,0.008,-0.056,0.004,-0.061,-0.048,-0.056,-0.009,0.021,0.01,0.003,0.008,-0.001,-0.045,-0.036,0.012,0.016,-0.012
KMT2A isoform 3 (UniProt Q03164),-0.022,0.351,0.041,-0.047,-0.014,-0.069,-0.004,0.005,-0.06,0.07,-0.054,0.005,-0.008,-0.117,0.019,-0.114,-0.047,-0.046,0.025,0
MAP2K3 isoform 3 (UniProt P46734),0.048,0.061,0.03,-0.063,0.03,-0.037,0.119,-0.006,0.129,0.03,-0.041,0.095,0.012,-0.008,-0.15,0.019,-0.095,0.021,0.123,0.114
MAPK14 (UniProt Q16539),0.044,0.038,-0.1,-0.05,-0.012,0.82 (active),0.081,-0.076,0.015,0.013,0.042,0.238,1.16 (active),-0.008,-0.06,-0.14,-0.026,0.88 (active),0.455,-0.007
MECR (UniProt Q9BV79),-0.019,0.027,-0.005,-0.028,0.012,-0.038,-0.035,-0.053,0.079,0.025,0.025,-0.029,-0.006,-0.049,0.008,0.008,0.058,-0.006,0.006,0.011
MAPK6 (UniProt Q16659),-0.004,0.036,0.019,0.006,0.015,0.001,0.069,0.068,0.015,-0.027,0.07,0.025,0.004,-0.05,0.012,0,0,-0.006,0.029,0.021
MAPKAPK2 (UniProt P49137),-0.047,0.041,0,0.192,0.003,0.013,0.026,-0.02,0.018,-0.017,0.05,0.385 (active),-0.011,0.016,-0.046,0.003,0.002,-0.056,0.026,0
LRWD1 (UniProt Q9UFC0),-0.031,-0.002,0.031,0.032,0.057,0.016,-0.014,0.002,0.03,-0.02,0.082,-0.009,0.004,0,0.035,0.015,-0.004,0,0.032,0.04
LUZP1 (UniProt Q86V48),-0.074,-0.06,-0.033,0.027,-0.028,-0.009,0.031,-0.009,0.009,0.085,0.002,-0.002,0.003,-0.012,0.016,-0.006,0.012,0.011,-0.002,0.017
KPNA4 (UniProt O00629),-0.015,-0.037,0.046,0.022,-0.014,-0.013,-0.007,-0.045,-0.012,0.038,-0.037,-0.047,-0.024,0.002,0.019,0.003,0.019,0.019,0,-0.018
MAP4K4 isoform 3 (UniProt O95819),-0.003,-0.025,0.099,0.038,-0.027,-0.093,-0.077,0.008,-0.011,0.059,-0.052,-0.021,-0.065,-0.002,0.046,0.067,-0.042,-0.022,0.062,-0.056
MARK2 (UniProt E9PC69),0.095,0.132,0.026,0.056,-0.017,0.024,-0.246,-0.18,-0.084,-0.076,0.139,-0.053,0.014,-0.004,0.015,-0.012,-0.063,0.024,0.045,0.012
KIF2C (UniProt Q99661),0.019,0.033,-0.008,-0.01,-0.008,0.002,-0.033,0.015,-0.006,-0.019,0.004,0.014,0.048,0.025,-0.014,-0.005,-0.004,0.004,0.039,0.016
